Measured values as given in PubChem BioAssay (Tox21).
Inconclusive results are not listed. Activity calls are given as the source filed them. Unless noted, calls follow the shape of the full dose curve.

Tests used:
[1] = Nuclear factor erythroid 2-related factor 2/antioxidant responsive element (Nrf2/ARE) small molecule agonists: qHTS cell viability counter screen in human keratinocytes (AID 1919968; active = well fitted curve in the direction sought with a large enough effect in the repeat runs; an effect the other way counts as inactive or inconclusive; also: nearly all actives have a fitted effect of over 55% in size)
How it was run: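 Parallel cytotoxicity read: KeratinoSens HaCaT cells, compound treatment 23 h, viability by CellTiter-Fluor fluorescence 1 h post-reagent.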

[2] = Nuclear factor erythroid 2-related factor 2/antioxidant responsive element (Nrf2/ARE) small molecule agonists: luciferase reporter gene qHTS assay in human keratinocytes (AID 1919969); also: nearly all actives have a fitted effect of over 35% in size
[3] = target: Gonadotropin-releasing hormone receptor (Homo sapiens) (UniProt P30968); experiment: Human gonadotropin-releasing hormone receptor (GnRHR) small molecule agonists, calcium flux assay in GnRHR-HEK293 cells (AID 1920063); also: nearly all actives have a fitted effect of over 35% in size
Gonadotropin-releasing hormone receptor (Homo sapiens), sequence (P30968 whole entry, looked up): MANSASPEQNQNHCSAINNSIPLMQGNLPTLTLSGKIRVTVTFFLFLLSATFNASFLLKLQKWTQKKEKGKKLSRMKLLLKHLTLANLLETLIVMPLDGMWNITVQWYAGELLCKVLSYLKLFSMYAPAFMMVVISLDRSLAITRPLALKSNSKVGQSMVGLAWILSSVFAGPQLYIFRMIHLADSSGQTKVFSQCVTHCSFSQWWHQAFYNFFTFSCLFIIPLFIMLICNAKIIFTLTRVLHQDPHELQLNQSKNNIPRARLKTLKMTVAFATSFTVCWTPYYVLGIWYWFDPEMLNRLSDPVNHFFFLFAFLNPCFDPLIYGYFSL
How it was run: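 Calcium flux, agonist mode, human GnRHR stably integrated in HEK293; dye 1 h at 37 C before compound; Ex/Em=480/540 kinetic read, 3 min; 15 concentrations, triplicate.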

[4] = target: KiSS-1 receptor (Homo sapiens) (UniProt Q969F8); experiment: Human kisspeptin (KISS1R) small molecule agonists, calcium flux assay in KISS1R-HEK293 cells (AID 1920064; active = well fitted curve in the direction sought with a large enough effect in the repeat runs; an effect the other way counts as inactive or inconclusive)
KiSS-1 receptor (Homo sapiens), sequence (Q969F8 whole entry, looked up): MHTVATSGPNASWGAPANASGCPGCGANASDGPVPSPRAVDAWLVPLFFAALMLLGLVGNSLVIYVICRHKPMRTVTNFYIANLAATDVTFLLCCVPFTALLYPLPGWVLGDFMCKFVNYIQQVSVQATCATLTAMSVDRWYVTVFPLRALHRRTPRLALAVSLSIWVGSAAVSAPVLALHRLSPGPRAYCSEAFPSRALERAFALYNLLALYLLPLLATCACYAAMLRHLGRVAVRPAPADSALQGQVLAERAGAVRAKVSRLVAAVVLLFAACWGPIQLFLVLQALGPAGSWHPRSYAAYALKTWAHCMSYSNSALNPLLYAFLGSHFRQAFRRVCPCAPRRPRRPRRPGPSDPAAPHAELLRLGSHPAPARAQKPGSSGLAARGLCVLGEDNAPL
How it was run: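 Triplicate 15-concentration series were applied to dye-loaded human KISS1R HEK293 cells, and agonist-evoked calcium fluorescence was captured for 3 min.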

[5] = G protein-coupled receptor (GPCR) small molecule agonists, calcium flux assay: HEK293 wild type cell line counter screen (AID 1920065)
How it was run: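 Non-specific calcium responders were flagged by adding DMSO-dissolved compounds to dye-loaded cells and reading 480/540 nm fluorescence each second for 3 min; ATP served as positive control.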

[6] = p53 small molecule agonists, cell-based qHTS assay with human liver microsomes (AID 1963577)
How it was run: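 p53RE-bla cells, 4,000/well, compound added after 5 h, with human liver microsomes 0.5 mg/mL and NADPH 0.5 mg/mL final; 16 h at 37 C, then LiveBLAzer 2 h RT, fluorescence.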

[7] = p53 small molecule agonists, cell-based qHTS assay with rat liver microsomes (AID 1963578)
How it was run: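 p53RE-bla cells, 4,000/well, pre-incubated 5 h, then given compounds plus rat liver microsomes (0.5 mg/mL final) and NADPH (0.5 mg/mL final). Incubation 16 h at 37 C; beta-lactamase reporter read by LiveBLAzer fluorescence after 2 h at room temperature.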

[8] = p53 small molecule agonists, cell-based qHTS assay with human liver microsomes: qHTS cell viability counter screen (AID 1963579); also: nearly all actives have a fitted effect of over 45% in size
How it was run: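 p53RE-bla cells, 4,000/well, dosed 5 hours after plating, with human liver microsomes (0.5 mg/mL final) plus NADPH (0.5 mg/mL final), 16 hours at 37 C. Viability read as CellTiter-Glo luminescence after 30 min at room temperature.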

[9] = p53 small molecule agonists, cell-based qHTS assay with rat liver microsomes: qHTS cell viability counter screen (AID 1963580); also: nearly all actives have a fitted effect of over 45% in size
How it was run: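 Cytotoxicity counter screen: intracellular ATP read by CellTiter-Glo luminescence in the p53 reporter wells. HCT-116 p53RE-bla cells were treated for 16 h at 37 C alongside rat liver microsomes and NADPH, each 0.5 mg/mL final.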

[10] = p53 small molecule agonists, cell-based qHTS assay: qHTS cell viability counter screen (AID 1963581); also: nearly all actives have a fitted effect of over 45% in size
How it was run: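 Multiplexed with the reporter read, a CellTiter-Glo step (30 min, room temperature) gauges ATP-based viability of HCT-116 p53RE-bla cells after 16 h compound incubation at 37 C.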

[11] = p53 small molecule agonists, cell-based qHTS assay (AID 1963582; active = well fitted activation curve with a large enough effect in the signal ratio in the repeat runs, not every such curve was filed as active; the % refers to the signal ratio)
How it was run: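 Beta-lactamase reporter cells (p53RE-bla) treated with compounds for 16 h at 37 C; FRET substrate, 2 h, room temperature; fluorescence intensity.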

[12] = target: 5-hydroxytryptamine receptor 2A (Homo sapiens) (UniProt P28223); experiment: 5-hydroxytryptamine receptor 2A (HTR2A) small molecule antagonists, cell-based qHTS assay (AID 1963586); also: nearly all actives have a fitted effect of over 45% in size
5-hydroxytryptamine receptor 2A (Homo sapiens), sequence (P28223 whole entry, looked up): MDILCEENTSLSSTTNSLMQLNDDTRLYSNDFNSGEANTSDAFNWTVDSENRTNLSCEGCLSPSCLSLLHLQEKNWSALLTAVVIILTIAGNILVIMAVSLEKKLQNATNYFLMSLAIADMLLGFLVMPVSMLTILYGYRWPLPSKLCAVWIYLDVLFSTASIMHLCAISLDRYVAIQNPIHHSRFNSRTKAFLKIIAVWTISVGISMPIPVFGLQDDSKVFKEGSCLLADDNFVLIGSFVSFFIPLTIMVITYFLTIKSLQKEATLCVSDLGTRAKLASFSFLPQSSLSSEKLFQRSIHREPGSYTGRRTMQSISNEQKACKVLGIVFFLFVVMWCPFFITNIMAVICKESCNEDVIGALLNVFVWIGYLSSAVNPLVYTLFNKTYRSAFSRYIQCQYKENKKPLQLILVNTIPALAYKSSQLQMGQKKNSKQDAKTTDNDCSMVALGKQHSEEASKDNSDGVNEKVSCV
How it was run: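 CHO cells stably expressing human HTR2A were plated for 18 h at 37 C, then loaded with calcium dye for 1 h. Compounds were preincubated 5 min at room temperature before DOI (4 nM solution) was added. Kinetic fluorescence was read for 3 min.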

[13] = target: 5-hydroxytryptamine receptor 2A (Homo sapiens) (UniProt P28223); experiment: 5-hydroxytryptamine receptor 2A (HTR2A) small molecule agonists, cell-based qHTS assay (AID 1963587); also: nearly all actives have a fitted effect of over 30% in size
How it was run: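 Kinetic calcium-flux fluorescence (2 min, 1 sec intervals) after compound addition in agonist mode. HTR2A-CHO cells were cultured 18 h, then dye-loaded 1 h at 37 C.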

[14] = target: Muscarinic acetylcholine receptor M1 (Homo sapiens) (UniProt P11229); experiment: Cholinergic receptor muscarinic 1 (CHRM1) small molecule antagonists, cell-based qHTS assay (AID 1963588); also: nearly all actives have a fitted effect of over 40% in size
Muscarinic acetylcholine receptor M1 (Homo sapiens), sequence (P11229 whole entry, looked up): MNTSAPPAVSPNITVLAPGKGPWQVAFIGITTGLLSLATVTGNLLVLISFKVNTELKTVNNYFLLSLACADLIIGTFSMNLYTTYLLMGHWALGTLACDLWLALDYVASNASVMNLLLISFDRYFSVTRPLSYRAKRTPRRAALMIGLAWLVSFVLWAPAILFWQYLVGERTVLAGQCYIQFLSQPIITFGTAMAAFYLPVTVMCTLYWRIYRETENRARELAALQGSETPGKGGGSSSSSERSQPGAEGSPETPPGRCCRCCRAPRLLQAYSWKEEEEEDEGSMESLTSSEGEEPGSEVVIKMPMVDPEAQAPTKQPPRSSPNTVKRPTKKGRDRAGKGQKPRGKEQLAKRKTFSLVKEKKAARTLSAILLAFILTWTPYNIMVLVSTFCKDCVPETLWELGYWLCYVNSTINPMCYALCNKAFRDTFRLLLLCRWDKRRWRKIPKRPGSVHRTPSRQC
How it was run: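 Compounds were tested at 15 concentrations in three independent runs. Dye-loaded CHRM1-CHO cells were exposed 5 min at room temperature before stimulation by acetylcholine added at 50nM. Intracellular calcium was read kinetically on FDSS for 3 min.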

[15] = target: Muscarinic acetylcholine receptor M1 (Homo sapiens) (UniProt P11229); experiment: Cholinergic receptor muscarinic 1 (CHRM1) small molecule agonists, cell-based qHTS assay (AID 1963589); also: nearly all actives have a fitted effect of over 35% in size
How it was run: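 qHTS, 15-point titration, 3 independent runs: compounds pin-transferred onto dye-loaded CHRM1-CHO cells (human M1), calcium fluorescence followed every second to detect agonism.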

[16] = cAMP Responsive Elements (CRE) small molecule agonists, cell-based qHTS assay (AID 1963590)
How it was run: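 Quantitative HTS for CRE agonists: HEK 293T CRE-bla cells, overnight plating, 3 h compound incubation at 37 C/5% CO2, then 2 h room-temperature LiveBLAzer B/G FRET substrate loading.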

[17] = cAMP Responsive Elements (CRE) small molecule antagonists, cell-based qHTS assay (AID 1963591; active = well fitted inhibition curve with a large enough effect in the signal ratio in the repeat runs, not every such curve was filed as active; the % refers to the signal ratio)
How it was run: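 Fluorescence intensity from cleaved LiveBLAzer B/G substrate (2 h, room temperature) quantified CRE-bla activity in HEK 293T cells exposed 3 h to compound with 0.25 uM final NKH477.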

[18] = target: Beta-2 adrenergic receptor (Homo sapiens) (UniProt P07550); experiment: Adrenergic beta2 receptor (ADRB2) small molecule antagonists, cell-based qHTS assay (AID 1963592); also: series mostly up to about 92 µM; nearly all actives have a fitted effect of over 50% in size
Beta-2 adrenergic receptor (Homo sapiens), sequence (P07550 whole entry, looked up): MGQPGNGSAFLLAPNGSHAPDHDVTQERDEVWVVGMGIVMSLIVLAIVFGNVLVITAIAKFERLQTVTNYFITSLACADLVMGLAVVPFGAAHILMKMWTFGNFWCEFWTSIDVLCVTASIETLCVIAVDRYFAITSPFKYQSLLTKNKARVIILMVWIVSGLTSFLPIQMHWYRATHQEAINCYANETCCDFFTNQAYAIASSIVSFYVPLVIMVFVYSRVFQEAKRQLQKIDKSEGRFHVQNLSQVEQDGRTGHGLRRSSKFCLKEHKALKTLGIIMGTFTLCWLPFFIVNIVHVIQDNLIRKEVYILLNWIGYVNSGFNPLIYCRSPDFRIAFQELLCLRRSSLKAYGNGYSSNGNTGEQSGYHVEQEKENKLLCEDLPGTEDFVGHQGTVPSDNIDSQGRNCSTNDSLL
How it was run: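 Assay format: CHO-ADRB2 cells, 18-20hr seeding at 37C/5% CO2, then compound plus 1nM isoproterenol agonist mix for 0.5hr RT. Homogeneous time-resolved fluorescence cAMP detection after 1hr, expressed as 665/615 nm ratio.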

[19] = target: D(2) dopamine receptor (Homo sapiens) (UniProt P14416); experiment: Dopamine D2 receptor (DRD2) small molecule agonists, cell-based qHTS assay (AID 1963594); also: nearly all actives have a fitted effect of over 35% in size
D(2) dopamine receptor (Homo sapiens), sequence (P14416 whole entry, looked up): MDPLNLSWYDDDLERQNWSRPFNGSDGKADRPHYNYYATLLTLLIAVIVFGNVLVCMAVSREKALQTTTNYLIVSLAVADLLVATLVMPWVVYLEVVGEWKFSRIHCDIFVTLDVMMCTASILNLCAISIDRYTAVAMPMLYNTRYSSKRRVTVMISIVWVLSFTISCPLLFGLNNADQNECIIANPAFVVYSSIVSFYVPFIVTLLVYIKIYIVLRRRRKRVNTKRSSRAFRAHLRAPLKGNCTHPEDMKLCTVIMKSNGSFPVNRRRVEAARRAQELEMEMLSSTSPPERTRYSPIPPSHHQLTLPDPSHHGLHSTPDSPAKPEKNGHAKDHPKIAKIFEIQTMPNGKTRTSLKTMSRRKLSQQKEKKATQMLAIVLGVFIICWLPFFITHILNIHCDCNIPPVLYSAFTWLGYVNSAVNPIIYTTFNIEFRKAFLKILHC
How it was run: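 cAMP accumulation in DRD2-HEK293 cells measured by HTRF after 1 h detection; compounds added 10 min before NKH477 (200nM […]) forskolin-analogue stimulation, 30 min at room temperature, with Ro20-1724 present at 0.1 mM final.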

[20] = target: D(2) dopamine receptor (Homo sapiens) (UniProt P14416); experiment: Dopamine D2 receptor (DRD2) small molecule antagonists, cell-based qHTS assay (AID 1963595; active = well fitted inhibition curve with a large enough effect in the signal ratio in the repeat runs, with a control signal flat; the % refers to the signal ratio)
How it was run: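 Antagonism was scored as restored cAMP in HEK293-DRD2 cells. These cells were stimulated with 200 nM NKH477 and 12 nM quinpirole for 30 min at room temperature, in the presence of 0.1 mM Ro20-1724.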

Measured: Potency

CCn1c2ccccc2c2ccccc21
inactive: all assays above

NC(=O)Cc1cccc(C(=O)c2ccccc2)c1N
inactive: all assays above

C[CH2][Ge]([Cl])([CH2]C)[CH2]C
inactive: all assays above

CCCCSCCCC
inactive: all assays above

C/C=C/CO
inactive: all assays above

C=Cc1ccccn1
inactive: all assays above

CCCCCCCCCCCCCCO
inactive: all assays above
